The record followed here is the supplement of paper PMC11732987, “Enantioselective OTUD7B fragment discovery through chemoproteomics screening and high-throughput optimisation” (Communications Chemistry, 2025).

Each structure is given as a SMILES string. A number with no mark means an inactive call.

Common to all, as to assay: log2 ratio of Biotin-Ahx-Ub-VS probe labelling (fragment/DMSO); higher = less target engagement (more negative = stronger competition), active = hit call of the paper (q ≤ 0.05, log2 ratio ≤ -1)
Holding throughout (conditions): compound concentration: 200 uM; treatment time: 3 h

In one test the target is USP16 (UniProt Q9Y5T5). The procedure, abridged:
(§1)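 Global-median-normalised Spectronaut label-free quantities were compared by unpaired t-test, and values are average log2 ratios of fragment over vehicle. Only proteins with ≥2 unique peptides were used. HEK293T lysate (495 µg per sample) was treated in triplicate with fragment at 200 µM or vehicle for 3 h and then with Biotin-Ahx-Ub-VS at 0.5 µM final for 1 h. Labelled DUBs were then NeutrAvidin-enriched, digested with LysC and trypsin, and run by diaPASEF LC-MS/MS.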

The target in another test is T1, USP19 (UniProt O94966).
T1 sequence (whole entry): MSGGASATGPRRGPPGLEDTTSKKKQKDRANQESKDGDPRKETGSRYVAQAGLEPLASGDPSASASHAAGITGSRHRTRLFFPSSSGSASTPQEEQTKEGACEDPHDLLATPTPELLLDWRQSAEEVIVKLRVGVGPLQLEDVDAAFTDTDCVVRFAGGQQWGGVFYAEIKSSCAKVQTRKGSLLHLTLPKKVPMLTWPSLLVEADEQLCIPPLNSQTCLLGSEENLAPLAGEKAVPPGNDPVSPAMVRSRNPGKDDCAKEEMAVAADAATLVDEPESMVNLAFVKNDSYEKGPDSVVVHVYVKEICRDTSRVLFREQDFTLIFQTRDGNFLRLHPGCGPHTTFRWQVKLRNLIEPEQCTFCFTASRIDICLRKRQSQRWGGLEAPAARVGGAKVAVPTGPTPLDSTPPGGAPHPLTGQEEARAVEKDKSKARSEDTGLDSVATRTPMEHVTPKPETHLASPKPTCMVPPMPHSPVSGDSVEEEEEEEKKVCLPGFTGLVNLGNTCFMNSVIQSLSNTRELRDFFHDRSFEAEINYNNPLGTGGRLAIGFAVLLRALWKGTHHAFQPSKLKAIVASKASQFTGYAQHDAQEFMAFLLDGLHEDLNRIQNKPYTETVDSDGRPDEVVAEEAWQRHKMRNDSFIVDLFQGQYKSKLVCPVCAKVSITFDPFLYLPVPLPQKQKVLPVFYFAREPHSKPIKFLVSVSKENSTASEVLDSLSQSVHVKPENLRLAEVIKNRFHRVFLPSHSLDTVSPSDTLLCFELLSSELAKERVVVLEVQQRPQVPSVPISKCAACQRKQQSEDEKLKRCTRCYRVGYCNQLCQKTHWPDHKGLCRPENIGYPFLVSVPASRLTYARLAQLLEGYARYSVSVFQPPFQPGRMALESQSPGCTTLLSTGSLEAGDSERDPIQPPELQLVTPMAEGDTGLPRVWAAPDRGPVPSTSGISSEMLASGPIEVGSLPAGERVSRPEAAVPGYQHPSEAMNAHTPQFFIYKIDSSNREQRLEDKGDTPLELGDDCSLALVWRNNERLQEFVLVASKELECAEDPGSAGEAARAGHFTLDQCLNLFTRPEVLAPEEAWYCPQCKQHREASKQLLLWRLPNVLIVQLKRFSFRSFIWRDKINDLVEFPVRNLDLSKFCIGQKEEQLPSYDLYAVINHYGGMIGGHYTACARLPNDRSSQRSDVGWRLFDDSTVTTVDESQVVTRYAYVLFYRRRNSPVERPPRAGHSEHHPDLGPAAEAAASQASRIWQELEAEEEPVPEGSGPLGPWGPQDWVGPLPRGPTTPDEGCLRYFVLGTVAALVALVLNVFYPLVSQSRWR
In a few lines:
as §1

The next test has as its target USP24 (UniProt Q9UPU5). In a few lines:
as §1

Another test has as its target T2, USP25 (UniProt Q9UHP3).
T2 sequence (whole entry): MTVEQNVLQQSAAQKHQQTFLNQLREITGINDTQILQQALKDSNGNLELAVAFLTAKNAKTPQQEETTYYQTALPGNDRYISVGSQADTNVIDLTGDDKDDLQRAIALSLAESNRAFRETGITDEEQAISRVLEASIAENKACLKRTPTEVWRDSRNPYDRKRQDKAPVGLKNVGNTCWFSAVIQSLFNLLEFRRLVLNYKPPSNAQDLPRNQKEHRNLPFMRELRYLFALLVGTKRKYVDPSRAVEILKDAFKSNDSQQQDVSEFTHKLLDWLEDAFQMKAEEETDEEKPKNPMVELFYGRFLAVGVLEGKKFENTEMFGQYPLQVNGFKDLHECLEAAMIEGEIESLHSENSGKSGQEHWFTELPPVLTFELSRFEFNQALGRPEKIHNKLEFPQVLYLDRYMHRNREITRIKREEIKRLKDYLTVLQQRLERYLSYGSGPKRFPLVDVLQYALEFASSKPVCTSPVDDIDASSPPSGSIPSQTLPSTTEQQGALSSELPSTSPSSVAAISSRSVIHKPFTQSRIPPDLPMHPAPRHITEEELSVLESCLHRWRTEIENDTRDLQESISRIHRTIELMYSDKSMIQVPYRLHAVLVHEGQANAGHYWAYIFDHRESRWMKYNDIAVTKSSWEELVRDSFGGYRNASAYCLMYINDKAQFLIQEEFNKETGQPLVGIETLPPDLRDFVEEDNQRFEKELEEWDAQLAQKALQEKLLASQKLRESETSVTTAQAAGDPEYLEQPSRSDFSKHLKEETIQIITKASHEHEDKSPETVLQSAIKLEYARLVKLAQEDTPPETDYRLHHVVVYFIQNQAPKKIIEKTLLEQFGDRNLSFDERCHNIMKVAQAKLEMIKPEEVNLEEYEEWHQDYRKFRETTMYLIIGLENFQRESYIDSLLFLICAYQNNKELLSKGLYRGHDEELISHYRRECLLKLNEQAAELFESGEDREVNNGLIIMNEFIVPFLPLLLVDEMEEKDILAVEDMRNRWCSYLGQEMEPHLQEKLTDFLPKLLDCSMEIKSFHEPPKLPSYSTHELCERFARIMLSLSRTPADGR
In a few lines:
as §1

The target of another test is T3, USP28 (UniProt Q96RU2).
T3 sequence (whole entry): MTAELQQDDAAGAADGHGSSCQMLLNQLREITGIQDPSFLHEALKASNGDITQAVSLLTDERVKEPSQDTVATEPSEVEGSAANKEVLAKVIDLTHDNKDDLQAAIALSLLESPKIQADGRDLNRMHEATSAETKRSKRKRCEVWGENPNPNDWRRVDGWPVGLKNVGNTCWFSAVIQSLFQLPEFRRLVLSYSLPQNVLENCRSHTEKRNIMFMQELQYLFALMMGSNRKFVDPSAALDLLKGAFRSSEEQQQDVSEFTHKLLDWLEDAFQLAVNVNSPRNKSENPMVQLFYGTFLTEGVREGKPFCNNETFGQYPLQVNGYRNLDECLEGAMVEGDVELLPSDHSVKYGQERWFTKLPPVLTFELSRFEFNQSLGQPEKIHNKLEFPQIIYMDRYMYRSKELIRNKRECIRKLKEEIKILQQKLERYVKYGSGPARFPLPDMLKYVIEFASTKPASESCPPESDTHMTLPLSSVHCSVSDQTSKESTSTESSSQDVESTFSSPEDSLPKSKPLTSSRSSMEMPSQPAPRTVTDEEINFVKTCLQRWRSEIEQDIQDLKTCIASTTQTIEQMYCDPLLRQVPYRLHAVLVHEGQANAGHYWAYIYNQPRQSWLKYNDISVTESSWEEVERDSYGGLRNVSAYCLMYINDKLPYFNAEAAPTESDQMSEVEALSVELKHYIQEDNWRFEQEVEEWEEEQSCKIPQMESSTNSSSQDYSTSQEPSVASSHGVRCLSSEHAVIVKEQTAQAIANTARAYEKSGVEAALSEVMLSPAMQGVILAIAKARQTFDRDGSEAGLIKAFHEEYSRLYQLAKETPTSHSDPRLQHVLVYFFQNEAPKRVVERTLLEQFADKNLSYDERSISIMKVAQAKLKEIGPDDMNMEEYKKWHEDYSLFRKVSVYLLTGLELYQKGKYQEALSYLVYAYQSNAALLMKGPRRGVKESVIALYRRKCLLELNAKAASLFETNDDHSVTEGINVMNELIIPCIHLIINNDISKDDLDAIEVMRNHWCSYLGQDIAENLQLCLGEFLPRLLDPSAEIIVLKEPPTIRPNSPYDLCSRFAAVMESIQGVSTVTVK
In a few lines:
as §1

Sequence of USP16 (Q9Y5T5 whole entry, looked up, the tested form may be a part): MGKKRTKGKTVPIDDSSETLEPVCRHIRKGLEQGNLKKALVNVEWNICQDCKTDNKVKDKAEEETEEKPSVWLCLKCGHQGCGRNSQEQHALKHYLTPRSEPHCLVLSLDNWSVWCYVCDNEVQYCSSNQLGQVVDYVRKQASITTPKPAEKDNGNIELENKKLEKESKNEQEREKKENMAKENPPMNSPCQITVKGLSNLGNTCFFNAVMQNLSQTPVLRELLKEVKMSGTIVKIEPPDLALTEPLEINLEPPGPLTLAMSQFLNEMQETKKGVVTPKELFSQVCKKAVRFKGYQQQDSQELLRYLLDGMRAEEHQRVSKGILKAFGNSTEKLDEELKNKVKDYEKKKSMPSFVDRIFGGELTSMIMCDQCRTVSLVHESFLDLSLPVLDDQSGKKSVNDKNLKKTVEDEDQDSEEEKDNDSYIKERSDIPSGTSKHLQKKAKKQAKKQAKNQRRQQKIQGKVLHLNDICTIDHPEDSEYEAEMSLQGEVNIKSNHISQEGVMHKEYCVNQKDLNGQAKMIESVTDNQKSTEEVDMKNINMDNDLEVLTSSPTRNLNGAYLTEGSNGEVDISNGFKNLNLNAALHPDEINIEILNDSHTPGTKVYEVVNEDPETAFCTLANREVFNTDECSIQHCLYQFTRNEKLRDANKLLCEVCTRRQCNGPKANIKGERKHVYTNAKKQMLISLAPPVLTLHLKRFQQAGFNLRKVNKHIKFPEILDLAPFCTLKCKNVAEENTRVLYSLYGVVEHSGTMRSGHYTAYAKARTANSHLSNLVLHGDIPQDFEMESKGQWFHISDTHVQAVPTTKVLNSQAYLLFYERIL
Sequence of USP24 (Q9UPU5 whole entry): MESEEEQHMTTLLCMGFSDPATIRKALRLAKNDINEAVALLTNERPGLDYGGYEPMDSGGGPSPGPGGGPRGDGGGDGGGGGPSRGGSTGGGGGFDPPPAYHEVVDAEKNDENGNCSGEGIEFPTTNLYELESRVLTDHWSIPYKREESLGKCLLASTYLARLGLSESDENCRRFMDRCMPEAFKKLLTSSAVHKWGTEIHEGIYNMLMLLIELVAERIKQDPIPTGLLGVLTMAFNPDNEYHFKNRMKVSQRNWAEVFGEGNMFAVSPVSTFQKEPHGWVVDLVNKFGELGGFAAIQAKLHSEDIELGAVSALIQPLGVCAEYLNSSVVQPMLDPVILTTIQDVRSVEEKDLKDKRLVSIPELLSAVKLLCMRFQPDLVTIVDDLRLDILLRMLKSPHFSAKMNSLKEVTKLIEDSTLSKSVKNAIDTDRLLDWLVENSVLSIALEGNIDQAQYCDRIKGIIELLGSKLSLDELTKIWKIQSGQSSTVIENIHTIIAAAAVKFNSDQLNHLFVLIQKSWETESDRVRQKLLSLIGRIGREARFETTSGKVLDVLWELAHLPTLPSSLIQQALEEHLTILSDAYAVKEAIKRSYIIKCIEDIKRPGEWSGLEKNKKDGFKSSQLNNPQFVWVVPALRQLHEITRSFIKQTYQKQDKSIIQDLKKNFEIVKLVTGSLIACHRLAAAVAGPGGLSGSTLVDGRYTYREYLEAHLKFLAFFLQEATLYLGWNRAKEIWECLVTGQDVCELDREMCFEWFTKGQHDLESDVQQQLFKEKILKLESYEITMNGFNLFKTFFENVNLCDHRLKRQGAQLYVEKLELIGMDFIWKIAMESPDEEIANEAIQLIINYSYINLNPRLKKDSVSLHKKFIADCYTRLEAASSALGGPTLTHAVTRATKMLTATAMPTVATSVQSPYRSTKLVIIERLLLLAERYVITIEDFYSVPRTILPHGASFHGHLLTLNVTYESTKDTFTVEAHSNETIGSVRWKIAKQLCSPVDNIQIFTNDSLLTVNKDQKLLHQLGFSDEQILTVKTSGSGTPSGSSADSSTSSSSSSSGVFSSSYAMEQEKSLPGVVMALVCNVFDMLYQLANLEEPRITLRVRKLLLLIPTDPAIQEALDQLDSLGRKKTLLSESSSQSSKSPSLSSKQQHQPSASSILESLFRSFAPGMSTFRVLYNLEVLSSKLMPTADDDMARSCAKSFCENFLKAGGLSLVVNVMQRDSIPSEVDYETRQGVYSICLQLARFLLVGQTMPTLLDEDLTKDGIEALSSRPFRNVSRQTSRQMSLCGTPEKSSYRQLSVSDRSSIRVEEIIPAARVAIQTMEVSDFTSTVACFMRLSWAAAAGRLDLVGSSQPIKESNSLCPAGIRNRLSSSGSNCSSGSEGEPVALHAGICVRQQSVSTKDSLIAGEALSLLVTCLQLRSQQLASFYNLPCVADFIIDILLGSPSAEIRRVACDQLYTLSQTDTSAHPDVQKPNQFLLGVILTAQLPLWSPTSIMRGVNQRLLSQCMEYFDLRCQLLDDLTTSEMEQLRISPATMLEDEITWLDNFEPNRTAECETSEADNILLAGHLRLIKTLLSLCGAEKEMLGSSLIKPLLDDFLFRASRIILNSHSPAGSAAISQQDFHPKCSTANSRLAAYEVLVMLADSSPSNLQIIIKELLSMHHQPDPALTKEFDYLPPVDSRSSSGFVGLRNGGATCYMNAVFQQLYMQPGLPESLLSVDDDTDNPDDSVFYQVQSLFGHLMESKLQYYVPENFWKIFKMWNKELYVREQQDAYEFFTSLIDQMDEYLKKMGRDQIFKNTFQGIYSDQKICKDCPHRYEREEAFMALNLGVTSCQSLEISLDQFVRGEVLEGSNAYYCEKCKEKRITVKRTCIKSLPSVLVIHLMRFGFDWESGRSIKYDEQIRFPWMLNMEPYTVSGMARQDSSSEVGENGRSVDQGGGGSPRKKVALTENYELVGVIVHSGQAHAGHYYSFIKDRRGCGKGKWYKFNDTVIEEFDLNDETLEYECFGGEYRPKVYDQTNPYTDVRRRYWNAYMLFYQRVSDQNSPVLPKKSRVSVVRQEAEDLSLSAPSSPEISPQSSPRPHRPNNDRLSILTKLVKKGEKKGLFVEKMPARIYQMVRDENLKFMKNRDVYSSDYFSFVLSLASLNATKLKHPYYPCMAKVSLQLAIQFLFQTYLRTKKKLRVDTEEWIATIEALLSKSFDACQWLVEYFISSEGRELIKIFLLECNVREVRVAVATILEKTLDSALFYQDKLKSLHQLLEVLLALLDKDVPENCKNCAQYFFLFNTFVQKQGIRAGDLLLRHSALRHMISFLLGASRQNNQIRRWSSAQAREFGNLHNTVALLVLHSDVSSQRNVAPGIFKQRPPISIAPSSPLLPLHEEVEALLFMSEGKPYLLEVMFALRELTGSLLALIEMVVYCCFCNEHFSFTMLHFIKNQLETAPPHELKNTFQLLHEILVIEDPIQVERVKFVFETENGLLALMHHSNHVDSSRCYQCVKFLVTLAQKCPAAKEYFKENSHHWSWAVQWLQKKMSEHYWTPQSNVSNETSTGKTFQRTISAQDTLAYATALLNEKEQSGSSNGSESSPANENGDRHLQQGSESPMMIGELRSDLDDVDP

For `O=C(CCl)N1CC=C(c2c[nH]c3ccccc23)CC1`, the “log2 ratio of Biotin-Ahx-Ub-VS probe labelling” value with USP16 was 0.156; in the test with USP19, -1.72 (active); with USP24, -1.48 (active); with USP25, -0.457; with USP28 it was -1.1 (active).
